Bioassay records: PubChem, National Center for Advancing Translational Sciences (NCATS)
The list is not random: actives were taken first. Their share in the collection is about 10%.
Six1-Eya2 blk: qHTS Assay for Inhibitors of the Six1/Eya2 Interaction; AlphaScreen GST-Six1/His-Eya2 binding, biochemical; hits give low values; Homeobox protein SIX1 (Homo sapiens) + Protein phosphatase EYA2 (Homo sapiens), …; 360,000 tested, 0.56% active; activity change, % (no concentration beside the values); AID 651725, 2012; in the data active means activity change below about -65%; inconclusive means mostly about -30% to -63%; further: on the % scale 0 is the no-effect control and ±100 the full control effect
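AlphaScreen luminescence read after one hour at 37 °C in darkness. Pin-transferred compounds met GST-Six1 and His-Eya2 protein (5X stock 250 nM/500 nM) plus glutathione donor and Ni-chelate acceptor beads (5X, 50 ug/mL).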
HP1b chromo inh: HTS for Inhibitors of HP1-beta Chromodomain Interactions with Methylated Histone Tails; AlphaScreen HP1-beta / biotin-H3K9me3 peptide binding; Potency, µM (series often up to 114 µM), inactives show top-dose activity change, negative = inhibition, usual class: inhibitors; 390,000 tested, 0.56% active; further: potency means the concentration at half of the fitted maximal effect; nearly all actives have a fitted effect of over 70% in size
Target sequence (P83916 whole entry, looked up): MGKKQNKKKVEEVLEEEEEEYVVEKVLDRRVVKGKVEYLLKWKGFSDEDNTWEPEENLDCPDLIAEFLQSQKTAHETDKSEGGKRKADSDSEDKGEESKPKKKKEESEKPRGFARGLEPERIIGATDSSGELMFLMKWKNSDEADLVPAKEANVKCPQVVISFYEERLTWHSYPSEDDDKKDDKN
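HP1-beta protein (50 nM final) preincubated 30 min at room temperature with biotinylated H3(1-18)K9me3 peptide (50 nM) in PBS pH 7.4, 0.01% Tween-20, then compound added for 30 min. AlphaScreen streptavidin donor/nickel chelate acceptor beads (10 ug/mL final), 30 min dark, luminescence read.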
CtBP-E1A blk: qHTS Assay for Inhibitors of the CtBP/E1A Interaction; CtBP / adenovirus E1A interaction (AlphaScreen); AlphaScreen GST-E1A/His-CtBP binding, 1536-well; hits give low values; activity change, % (test concentration not listed); 340,000 tested, 0.49% active; AID 651724, 2012; in the data active means activity change below about -65%; inconclusive means mostly about -30% to -63%; further: on the % scale 0 is the no-effect control and ±100 the full control effect
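Steps: dispense buffer (Tris pH 8.0, NaCl 300 mM, TCEP 1 mM, BSA, Tween 20); add 5X protein mix (GST-E1A, His-CtBP, 125 nM each); pin 23 nL compound; 2 h at 37 °C, dark; add 5X beads (50 ug/mL); 1 h; read.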
BAZ2B inh: qHTS Assay for Inhibitors of BAZ2B; Bromodomain adjacent to zinc finger domain protein 2B (Homo sapiens), Q9UIF8; AlphaScreen BAZ2B-H3K14Ac peptide displacement; Potency, µM (doses to about 114 µM), for inactives: at the top dose activity change, negative = inhibition, hits mostly inhibitors; 360,000 tested, 4.4% active; AID 504333, 2011; further: potency means the concentration at half of the fitted maximal effect; on the % scale 0 is the no-effect control and ±100 the full control effect; nearly all actives have a fitted effect of over 60% in size
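AlphaScreen luminescence quantifies BAZ2B engagement of H3K14Ac peptide; the protein and biotinylated peptide are both at 50 nM final, buffer PBS pH 7.4 with 0.01% Tween-20, all steps at room temperature.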
JMJD2A Tudor: qHTS Assay for Inhibitors of JMJD2A-Tudor Domain | Lysine-specific demethylase 4A (Homo sapiens), O75164 | AlphaScreen JMJD2A-Tudor / H3K4me3 peptide binding | Potency, µM (highest dose often 114 µM), for the others: top-dose activity change, negative = inhibition, most hits filed as inhibitors | 390,000 tested, 4.4% active | AID 504339, 2011; further: potency means the concentration at half of the fitted maximal effect; on the % scale 0 is the no-effect control and ±100 the full control effect; nearly all actives have a fitted effect of over 50% in size
G9a block: qHTS Assay for Inhibitors of Histone Lysine Methyltransferase G9a; Potency, µM (top dose mostly 102 µM), inactives show top-dose activity, negative = inhibition, actives largely listed as inhibitors; Histone-lysine N-methyltransferase EHMT2 (Homo sapiens), Q96KQ7; 350,000 tested, 8.8% active; G9a H3K9 monomethylation, AlphaScreen, 2 h; further: potency means the concentration at half of the fitted maximal effect; on the % scale 0 is the no-effect control and ±100 the full control effect; nearly all actives have a fitted effect of over 75% in size
Target sequence (Q96KQ7 913-1193 limits assumed): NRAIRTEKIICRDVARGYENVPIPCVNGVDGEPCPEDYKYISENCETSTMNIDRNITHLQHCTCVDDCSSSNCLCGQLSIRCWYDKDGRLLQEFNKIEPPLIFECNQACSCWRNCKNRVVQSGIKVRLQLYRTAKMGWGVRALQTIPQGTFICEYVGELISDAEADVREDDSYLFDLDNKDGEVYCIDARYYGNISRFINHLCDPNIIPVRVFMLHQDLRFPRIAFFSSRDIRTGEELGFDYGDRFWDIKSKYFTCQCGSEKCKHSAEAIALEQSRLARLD
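Step 1: enzyme (final 20 nM) with compound, 15 min RT. Step 2: substrate peptide 500 nM and SAM 20 uM, 2 h RT. Step 3: anti-H3K9me1 antibody and AlphaScreen beads, 10 min, then plate read.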
The depositor's hits bear a star; u = inconclusive; x = not tested or not shown; ! = not active in a repeat; [ ] = remark or other dose. Unless noted, the call rests on the fitted dose curve; in most records, active means well fitted inhibition curve with a large enough effect; inconclusive means small, poorly fitted or top-dose-only effect; inactive means no such curve, though single readings can be large or run the other way.

SMILES | Six1-Eya2 blk | HP1b chromo inh | CtBP-E1A blk | BAZ2B inh | JMJD2A Tudor | G9a block
Cc1occc1C(=O)N/N=C/c1c(O)ccc2ccccc12 | -23 | 38% | -28 | 19% | -18% | 44%
O=C(Cn1ncc2c([nH]c3ccccc32)c1=O)NCCCN1CCN(c2ccc(F)cc2)CC1 | x | 17% | x | -4% | -10% | -6%[59 µM]
NC(=O)c1cc2nc(-c3ccco3)cc(C(F)(F)F)n2n1 | -72* | 28% | -80* | -1% | -1% | u
CSc1ccccc1C(=O)N1CCCC(CCC(=O)NCc2ccc(F)c(F)c2)C1 (stereo not drawn) | 25 | 27% | 0 | -19% | -12% | 1%
CCCCN1CC(O)C(O)C(O)C1CO (stereo not drawn) | x | x | x | x | x | -2%[12.7 µM]
CCOC(=O)c1c(-c2cccs2)csc1NC(=O)c1ccncc1 | 3 | 35% | 7 | 13% | -5% | 19%[2.33 µM]
Clc1cccc(N2CCN(Cc3ccc(Br)o3)CC2)c1 | 2 | u | 6 | u | 28µM* | 6.3µM*
CCN1CCN(c2ccc(NC(=O)c3ccc4c(c3)[nH]c(=O)n4Cc3ccc(F)cc3)cc2)CC1 | -25 | -6% | 1 | u | u | 50µM*
Cc1nonc1NC(=O)CSc1cn[nH]n1 | 12 | 18% | 4 | -19% | -8% | 50µM*
NNC(=O)c1ccc2c(c1)S(=O)(=O)NNC2=O | 5 | 77% | 11 | -32% | 28µM* | 11µM*
NC(c1csc(Nc2cc(NCc3ccco3)ncn2)n1)c1ccccc1Cl (stereo not drawn) | u | x | -80* | x | x | x
CCc1nnc(N/N=C/c2cc(Br)c(O)cc2O)n1N | -80* | 41% | -91* | 50µM* | 79µM* | 50µM*
COc1ccccc1-c1cc(-c2ccccc2)nc(SC(C(N)=O)c2ccccc2)c1C#N (stereo not drawn) | 4 | 38% | 1 | 79µM* | -13% | -29%[59 µM]
COc1ccc(C(=O)N2CCN(c3ccccc3OC)CC2)cc1 | 2 | 39% | 0 | -16% | -4% | u
CNC(=S)NNc1nc(-c2ccccc2)c2cc(Cl)ccc2n1 | -20 | -19% | -30 | x | u | x
O=C(NCCN1CCc2ccccc2C1)C1CC(=O)N(C2CCCC2)C1 (stereo not drawn) | -1 | 14% | 8 | u | 89µM* | -36%[0.0925 µM]
Cc1ccc(C(=O)c2cn(Cc3ccccc3F)c3cc4c(cc3c2=O)OCO4)cc1 | x | 33% | x | -23% | -15% | 2%[59 µM]
Cc1cc(C(F)(F)F)n2[nH]c(=O)c(N=Nc3ccccc3)c2n1 | -4 | 7% | 0 | -26% | 28µM* | u
O=C(Oc1ccccc1C(=O)Nc1ccccc1)c1ccc(Br)c([N+](=O)[O-])c1 | -8 | 8% | 6 | -34% | -36% | -17%[59 µM]
CCOc1cccc(CC(=O)Nc2ccc3nc(N4CCCCC4)cc(C)c3c2)c1OCC | x | 52% | x | 0% | -27% | -14%[59 µM]
CN1CCN(c2ncc3nc(-c4ccc(F)cc4)c(=O)n(Cc4cccs4)c3n2)CC1 | x | x | x | x | x | 11%[0.501 µM]
CC[n+]1cc(-c2ccccc2)nc(N2CCOCC2)n1 | 4 | 6% | 18 | -5% | 32µM* | 10µM*
CCN(C(=O)CSc1nncs1)c1c(N)n(Cc2ccccc2)c(=O)[nH]c1=O | 7 | 53% | 4 | -19% | -11% | 14µM*
Cc1cc(Nc2ccc(Cl)cc2)n2ncnc2n1 | -5 | 46% | 0 | 4% | -11% | x
C(=N\N1CCN(Cc2cccc3ccccc23)CC1)/c1cccnc1 | -4 | -42% | -4 | 40µM* | 45µM* | 50µM*
SMILES | Six1-Eya2 blk | HP1b chromo inh | CtBP-E1A blk | BAZ2B inh | JMJD2A Tudor | G9a block
CCN(CC)c1ccc(CN(C(=O)c2cc(=O)c3ccccc3o2)C2CCS(=O)(=O)C2)cc1 (stereo not drawn) | x | -7% | x | u | u | u
CCOC(=O)Cc1ccc(NC(=O)NCc2c(-n3cccc3)sc3c2CCCC3)cc1 | x | 47% | x | -18% | -18% | -40%[59 µM]
CCOc1cc(CNc2ccc(N3CCCC3)cc2)cc(Cl)c1OC | u | 20µM* | -20 | 13µM* | 11µM* | 10µM*
CCN(CC)C(=O)c1sc2c(c1C)c(=O)n(Cc1ccccc1)c(=O)n2Cc1c(C)cc(C)cc1C | x | 27% | x | -16% | -15% | -5%[59 µM]
O=C1Nc2ccccc2Nc2ccccc21 | -1 | 5% | 1 | u | 50µM* | 14µM*
COc1ccc(-c2nc(SCC(=O)Nc3ccc4c(c3)OCO4)c(-c3ccccc3)[nH]2)cc1 | x | 11% | x | -12% | -32% | -10%[59 µM]
Fc1ccc(-c2cn3cc(Cc4ccc(Cl)cc4)sc3n2)cc1 | x | 40% | x | -14% | -1% | 11%[59 µM]
COc1ccc(-n2c(Cc3cccn3C)nnc2SCC(=O)Nc2ccccc2)cc1 | -9 | -18% | -10 | u | u | 28µM*
Cc1nn(-c2cccc(Cl)c2)c2c1C(c1ccncc1)C(C#N)=C(N)O2 (stereo not drawn) | u | u | u | 40µM* | 79µM* | u
Cc1ccc(C)c(N2CCN(CCCNC(=O)C3COc4ccccc4C3)CC2)c1 (stereo not drawn) | x | 11%[57 µM] | x | -27% | -32% | 12%[59 µM]
S=c1sc2c(Cl)ncnc2n1-c1ccccc1 | u | 26% | x | -23% | 1% | 45µM*
CCOc1ccc(/C=C2\SC(=S)N(CCC(=O)Nc3ccc(C(=O)O)cc3)C2=O)cc1 | -3 | u | -30 | 22µM* | 25µM* | 28µM*
Nc1nc(C23CC4CC(CC(Cl)(C4)C2)C3)cs1 | -22 | 9% | -5 | 71µM* | -26% | 6%[59 µM]
COc1ccccc1Nc1nc(-c2sc(NC(=O)c3ccco3)nc2C)cs1 | -17 | -8% | -11 | -33% | -25% | u
N#CC1=C2C=CC=CN2CC1=O | -2 | -23% | -9 | 50µM* | 8.9µM* | 4µM*
Cc1ccc(S(=O)(=O)Nc2ccccc2NS(=O)(=O)c2ccc(C)cc2)cc1 | 0 | x | 2 | x | x | x
Nc1nc(=S)n(-c2ccccc2)[nH]1 | 4 | u | 16 | u | 3.5µM* | 10µM*
Cc1ccc(CN(C)C(=O)c2cc(Br)c(Br)s2)o1 | -5 | 34% | 11 | 3% | -11% | 45µM*
Cc1ccc(CNc2ncnc3[nH]ncc23)o1 | x | 8% | x | x | -9% | x
